Only some compounds are listed: those with a hit (about 2.2% of all), similar ones and a draw of the others.
aSyn yeast inh = rescues yeast growth from alpha-synuclein toxicity; Yeast expressing alpha-synuclein, growth rescue, BacTiter-Glo, 24 h; Potency, µM (titrated, usually from 46.1 µM), for inactives: at the top dose growth rescue (activation), hits mostly activators; AID 652106; 370,000 compounds, 0.14% hits; note: % of control where 0% means no effect; nearly all actives have a fitted effect of over 65% in size
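Rescue of yeast growth: cells expressing toxic alpha-synuclein, induced in galactose at OD600 0.02, incubated with compound 24 h at 30 C. ATP luminescence quantified growth; inhibitors of toxicity appear as activators.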
Mito fusion act = blocks mitochondrial division or promotes mitochondrial fusion; S. cerevisiae fusion-defective mutant growth rescue, CellTiterGlo 48 h; Potency, µM (top dose mostly 46.1 µM), for inactives: at the highest dose growth rescue (activation), actives largely listed as activators; 320,000 compounds, 0.23% hits; note: % of control where 0% means no effect; nearly all actives have a fitted effect of over 45% in size
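Compounds are tested for their ability to restore growth of mitochondrial fusion-defective yeast strains at non-permissive 37C in YPEG medium over 48 hours. Viability is quantified by luciferase luminescence.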
Abeta rescue = compounds reversing amyloid beta toxicity in yeast | yeast expressing A-beta42, growth rescue, OD600, 48 h; response scale: 0% DMSO, 100% iron-clioquinol control | Potency, µM (series often up to 46.1 µM), usual class: activators | 410,000 compounds, 0.063% hits | AID 1347071; note: nearly all actives have a fitted effect of over 55% in size
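Growth rescue measured by 600 nm absorbance after 48 h yeast culture at 30 C with compound. Values normalized between DMSO and an equimolar ferric chloride plus clioquinol control.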
ERG Ets-DNA blk = blocks human ERG Ets domain binding to DNA | 370,000 compounds, 0.028% hits | P11308 | Potency, µM (highest dose often 76.9 µM), for inactives: top-dose FP activity, negative = inhibition, usual class: inhibitors | fluorescence polarization, His-ERG Ets domain / labelled DNA; active = well fitted inhibition curve with a large enough effect in the polarisation, with a control signal flat; inconclusive = small, poorly fitted or top-dose-only effect, or effect the other way, or a change in a side signal; inactive = no such curve, though single readings can be large or run the other way; the % refers to the polarisation;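 note: polarization taken with two DNA probes labelled with fluorescein and Texas red; % of control where 0% means no effect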
Target sequence (P11308 whole entry, looked up, the tested form may be a part): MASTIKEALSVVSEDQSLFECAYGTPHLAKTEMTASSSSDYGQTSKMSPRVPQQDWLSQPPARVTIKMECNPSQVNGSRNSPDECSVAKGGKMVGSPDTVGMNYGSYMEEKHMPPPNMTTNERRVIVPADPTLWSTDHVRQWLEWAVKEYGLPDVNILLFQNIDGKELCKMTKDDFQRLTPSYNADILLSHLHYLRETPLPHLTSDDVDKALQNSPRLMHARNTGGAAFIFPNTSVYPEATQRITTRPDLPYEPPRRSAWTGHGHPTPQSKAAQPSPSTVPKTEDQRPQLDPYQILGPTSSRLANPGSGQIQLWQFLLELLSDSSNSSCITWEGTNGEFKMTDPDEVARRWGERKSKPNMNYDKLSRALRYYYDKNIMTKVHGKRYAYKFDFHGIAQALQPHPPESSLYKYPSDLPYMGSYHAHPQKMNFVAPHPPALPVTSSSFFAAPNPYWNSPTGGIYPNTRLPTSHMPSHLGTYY
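His-tagged ERG Ets domain (1 uM in the protein solution; 300mM KCl, 50mM Tris-HCl, 1mM EDTA, 1mM DTT, pH 7.5) received compound, then a probe mix of 5 nM fluorescein-DNA and 100nM Texas-615-DNA. Fluorescence polarization was read for both dyes.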
FUS yeast rescue = FUS proteinopathy suppression in yeast; S. cerevisiae FUS-expressing, growth rescue, OD600, 24 h; Potency, µM (highest dose often 76.6 µM), actives largely listed as activators; 390,000 compounds, 0.24% hits; AID 1347120;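 note: plate controls were DMSO vehicle for no effect and reference control for full effect; nearly all actives have a fitted effect of over 55% in size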
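Read-out: OD at 600 nm after 24hr at 30C, reporting rescue of FUS-induced yeast toxicity. Cells at OD 0.005 in galactose (2%) minimal medium; compounds tested in a dilution series; CP55940 titration from 92uM final as control.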
TDP43 rescue = inhibitors of TDP-43 toxicity in yeast; TDP-43 expressing yeast growth rescue, BacTiter-Glo, 24 h; Potency, µM (top dose mostly 46.1 µM), for inactives: at the highest dose growth rescue (activation), hits mostly activators; 410,000 compounds, 1.8% hits; note: % of control where 0% means no effect; nearly all actives have a fitted effect of over 50% in size
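Cell-based yeast growth screen: TDP-43 expression induced in galactose, inoculum OD600=0.02 after raffinose pregrowth to mid-log. Read-out BacTiter-Glo luminescence at 24 hr, 30 deg C; inhibition of toxicity seen as signal increase.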
An asterisk follows results filed as active; i = inactive; ? = inconclusive; . = no result given; ! = not active in a repeat; [ ] = remark or other dose. Unless noted, calls come from the whole dose curve; as a rule, active = well fitted curve in the direction sought with a large enough effect; inconclusive = small, poorly fitted or top-dose-only effect, or another doubt; inactive = no such curve, though single readings can be large; an effect the other way counts as inactive or inconclusive. Potency is the fitted concentration of half-maximal effect.

SMILES | aSyn yeast inh | Mito fusion act | Abeta rescue | ERG Ets-DNA blk | FUS yeast rescue | TDP43 rescue
O=C(Nc1ccc2c(c1)OCO2)C1Cc2c(-c3ccc4c(c3)OCO4)ccnc2O1 (configuration not stated) | 6% | . | i | . | i | 28µM*
CCc1cccc(C)c1NC(=O)CCS(=O)(=O)c1ccc2c(c1)oc(=O)n2C | . | . | i | 8% | i | 9%
O=C1N[C@@H](Cc2ccccc2)C(=O)N2[C@H]3Nc4ccccc4[C@@]3([C@]34C[C@H]5C(=O)N[C@@H](Cc6ccccc6)C(=O)N5[C@H]3Nc3ccccc34)C[C@@H]12 | -5% | . | i | -19% | ? | 4%
C/C(=N\NC(=O)COc1ccccc1-c1ccccc1)c1ccccn1 | 18µM* | ? | i | -15% | i | ?
CCCCOC(=O)NS(=O)(=O)c1sc(CC(C)C)cc1-c1ccc(Cn2c(CC)nc3c(C)cc(C)nc32)cc1 | -6% | ? | . | . | . | .
CC(C)n1c(SCC(=O)Nc2ccc(F)cc2)nc2c(oc3ccccc32)c1=O | . | . | i | 1% | i | 20µM*
Nc1[nH]c(C(=O)c2ccccc2)c(-c2ccc(Br)cc2)c1C(=O)N1CCN(CCO)CC1 | . | . | . | . | i | .
Fc1ccc(Oc2nnnn2-c2ccccc2)cc1 | 5% | 3% | i | -11% | i | 20%
Cc1ccc(CC(SCc2ccccc2)C(=O)O)cc1C (configuration not stated) | 7% | 10% | i | 13% | i | 11µM*
COc1ccccc1CCNC(=O)C1CCC(=O)N(Cc2ccccc2OC)C1 (configuration not stated) | -2% | 1% | i | 4% | i | 1%
Fc1cccc(Cn2ccc(-c3ccc4c(c3)OCO4)n2)c1 | -14% | 1% | i | 4% | i | 13µM*
O=c1n(Cc2ccccc2)nc2n1-c1ccccc1OC2 | . | . | i | -1% | i | ?
O=C(NCCc1ccc(Cl)cc1)c1cnc2n(c1=O)CCS2 | 11% | 5% | i | -11% | i | 35µM*
Cc1ccccc1-n1c(SCc2ccc(Cl)cc2)nc2[nH]ncc2c1=O | . | . | i | 0% | ? | 17%
O=C(N/N=C/c1cccc(F)c1)NC1CCCCC1 | 14% | 17% | i | 9% | i | 13µM*
COC(=O)c1ccc(NC(=O)CSc2cn(CC(=O)N3CCCCCC3)c3ccccc23)cc1 | . | . | i | 2% | ? | 16%
Cn1nnc(NC(=S)NC(=O)c2cccc3ccccc23)n1 | -9% | -9% | 11µM* | -3% | i | 9%
COc1ccc(CC(=O)NO)cc1 | -7% | . | . | . | . | .
COc1ccccc1NC(=O)COC(=O)/C=C/c1cccs1 | 6% | . | i | . | . | 14µM*
O=C(NCc1ccc(C(F)(F)F)cc1)C12CN(Cc3ccccc3)CC1C(c1cccc([N+](=O)[O-])c1)=NO2 (configuration not stated) | 5% | -1% | i | 20% | i | 3%
COC(=O)c1ccc(OCC2c3cc(OC)c(OC)cc3CCN2C(=O)c2cccc(C)c2)cc1 (configuration not stated) | 22% | . | i | -6% | ? | 25µM*
CCCN1C(=O)/C(=C/c2ccc(OCC(=O)OCC)cc2)NC1=S | 0% | -5% | i | 11% | 22µM* | -10%
COc1ccc(-c2ccc(CN3C(C(C)C)C(=O)N(Cc4cn(CC5CCCCC5)nn4)CCS3(=O)=O)cc2)cc1OC (configuration not stated) | 16% | . | i | . | 25µM* | -8%
O=C(Nc1cc(S(=O)(=O)N2CCOCC2)ccc1OCC(F)(F)F)C1CCCC1 | 0% | . | i | . | i | ?
C[C@@H]1[C@H](c2ccccc2)OC(O)([C@H](Cc2ccccc2)NC(=O)OC(C)(C)C)CN1C (some centres not stated) | . | . | . | . | i | .
COCCCNc1nc2c(-c3cccc(Br)c3)nnn2c2ccccc12 | . | . | i | -2% | i | 13%
COc1cc(NC(=O)c2nc3cc(C)c(C)cc3n(C)c2=O)cc(OC)c1OC | . | . | i | -4% | i | 19%
